Measured values reported in PubChem BioAssay (NCATS).
Results filed as inconclusive are left out. Unmarked numbers belong to inactive results. Active and inactive are the calls of the source. Calls come from the whole dose curve; as a rule, active = well fitted inhibition curve with a large enough effect; inconclusive = small, poorly fitted or top-dose-only effect, or effect the other way; inactive = no such curve, though single readings can be large or run the other way.

Assay: Quantitative high throughput screen for delayed death inhibitors of the malarial parasite plastid, 96 hour incubation (AID 488745); note: nearly all actives have a fitted effect of over 70% in size
Conditions: Plasmodium falciparum growth; series mostly up to 28.7 µM; activity change, negative = inhibition: at the top concentration
Excerpt: NIH Molecular Libraries Probe Production Network [MLPCN]
NIH Chemical Genomics Center [NCGC]
Assay Provider: David Fidock and Eric Ekland, Columbia University
The goal of this screen is to discover new antimalarial compounds that act by inhibiting the development of the apicoplast in the malarial parasite Plasmodium falciparum. The biochemical processes that make this organelle essential for erythrocytic stage parasites are not well understood. However, antibiotics such as azithromycin and tetracycline, which target the apicoplast translational machinery, have a potent antimalarial effect.
We have developed a cell-based assay that measures parasite growth based on the expression of an integrated copy of a firefly luciferase reporter. To detect small molecules that cause this 'delayed death' phenotype, erythrocytes infected with the luciferase-expressing parasites were incubated with compounds for either one or two generations, corresponding to 48 and 96 hours, respectively. Compounds that inhibit parasite growth in the second generation, but not the first, should be enriched in antimalarials that target the apicoplast. Growth inhibition is detected by a decrease in luciferase activity
Four microliters of culture medium (RPMI 1640 with 0.5% w/v Albumax (GIBCO), 24 mM sodium bicarbonate and 10 ug/mL gentamycin) were dispensed by a Multi-drop Combi into white solid 1536-well plates (Grenier) and 23 nL compound was added by a pin tool. Four microliters of infected erythrocytes (2% hematocrit, 0.1% parasitemia final concentration) in culture medium were dispensed and the plates incubated for 96 hours at 37 C in 5% CO2. Two microliters of luciferase detection reagent was added and luminescence was detected by a ViewLux (PerkinElmer) reader
% is set by controls: 0 for no effect and ±100 for the full control effect; potency is the fitted concentration of half-maximal effect.

Row | SMILES | activity change, negative = inhibition [%] | Potency
1 | CC(C)(C)NCC(O)c1ccccc1Cl (stereo not drawn) | -8.59 | 
2 | CC(NC(C)(C)C)C(=O)c1cccc(Cl)c1 (stereo not drawn) | 1.69 | 
3 | O=P1(N(CCCl)CCCl)NCCCO1 (stereo not drawn) | 3.08 | 
4 | CC(C)N(CCC(C(N)=O)(c1ccccc1)c1ccccn1)C(C)C (stereo not drawn) | -4.23 | 
5 | CCC1(c2ccc(N)cc2)CCC(=O)NC1=O (stereo not drawn) | 2.41 | 
6 | CN1C(=O)CCS(=O)(=O)C1c1ccc(Cl)cc1 (stereo not drawn) | 5.55 | 
7 | CC(C)c1cccc(C(C)C)c1O | 11.3 | 
8 | C=C(C)[C@H]1CN[C@H](C(=O)O)[C@H]1CC(=O)O | 18 | 
9 | O=c1[nH]oc2c1CCNC2 | 30.8 | 
10 | CCCCC/C=C\C/C=C\C/C=C\C/C=C\CCCC(=O)NCC(=O)O | -2.19 | 
11 | O=C(O)CCCc1ccc(N(CCCl)CCCl)cc1 | 3.95 | 
12 | CC(=O)N1CCN(c2ccc(OC[C@H]3CO[C@](Cn4ccnc4)(c4ccc(Cl)cc4Cl)O3)cc2)CC1 |  | 11.7 µM (active)
13 | NCCc1ccc(O)cc1 | -3.44 | 
